Source: ChEMBL document CHEMBL3988442, “University of Dundee, Small-Polar-MMV Screening Library” (2021)
About 1,200 (3.2%) of roughly 38,000 compounds showed an effect of 50% or more. The median lay at about -58%. This is one part of a sample in which strong results are shown more often than they occur.

System: Plasmodium falciparum
Experiment: Calibr Malaria Delayed Death Assay SOP
Format: functional, organism-based
Design: scale not given: in the data most compounds retested in dose-response had high values
Conditions: concentration 4.99e-06 (unit not given; other assays of the set use mol/L)

Structure (SMILES) | Percent Effect [%]
Cc1ccc(CNC(=O)CN(C)CC2CCN(CCO)CC2)s1 | -11.16
CCN1CCCC(O)(CN(C)Cc2ccc(C)o2)C1 (stereo not drawn) | 18.1
CC(=O)NC1CCN(c2nc(N)nc3c2CCCC3)C1 (stereo not drawn) | -119.8
CCn1c(CN(C)Cc2cnc(C)s2)nc2cc(F)ccc21 | -16.92
Clc1snnc1CN1CCCCC1Cn1cccn1 (stereo not drawn) | -105.5
COc1cc(C(=O)NCCCO)cc2occc12 | -87.71
c1coc(CN2CCO[C@@]3(CCC[C@@H]3COCc3nccs3)C2)c1 | 10.79
Fc1cccc(Cl)c1CNCCCOc1ccccn1 | 9.624
COc1ccc(F)cc1CN1CCC(O)(CN2CCCCC2)C1 (stereo not drawn) | 69.8
Cc1nc(N2CCCC2)ncc1C(=O)Nc1ccc(Br)cc1 | -75.85
O=C(C[C@@H]1COC[C@H]2CN(Cc3ccccc3)C[C@@H]12)N1CCCC1.O=C(O)C(F)(F)F | -13.07
CCCNc1cc(C(=O)N2CCOCC2)nc(C)n1 | -41.3
COCCCN(C)c1nc(-c2ccncc2)nc2c1CCN(C(C)=O)C2 | -86.15
Cc1noc(C)c1CN1CCO[C@H]2CN(Cc3ccc(F)cc3)C[C@H]21.O=C(O)C(F)(F)F.O=C(O)C(F)(F)F | 54.02
Nc1nc2c(c(N3CCCC(c4nnc5ccccn45)C3)n1)CCNC2 (stereo not drawn) | 84.29
Cc1nc(CN2CCC3(C2)CN(Cc2ccco2)C3)cs1 | 1.617
OC(CNc1ncnc2c1CCNCC2)C(F)(F)F (stereo not drawn) | -185.3
Cc1nc(C)n(CC2CCCN2CCCc2nc3ccccc3o2)n1 (stereo not drawn) | -41.56
CCc1nc(Nc2cccc(C(=O)NC)c2)c2c(n1)c(C)nn2CC | -106.8
CCN(CC)S(=O)(=O)CC(=O)N1CCc2ccc(F)cc21 | -118.6

Structure (SMILES) | Percent Effect [%]
Cc1cccc(C(=O)NCC2CCS(=O)(=O)C2)n1 (stereo not drawn) | -33.59
CC(=O)N1CCCC1c1cccc(Cc2ccccc2Cl)n1 (stereo not drawn) | -62.89
COc1cc2nc(NCc3cc(C)on3)nc(N)c2cc1OC | 61
CS(=O)(=O)NC[C@H]1Cn2c(-c3ccc(F)cc3)cnc2CO1 | -35.88
CCc1c(C)nc2ccccc2c1N1CCC(C(=O)NC)CC1 | 51
O=C(c1ccn(-c2ccc(F)cc2)n1)N(CCO)Cc1cccnc1 | -20.41
CC(C)c1nsc(N2CCC(OCCN3CCOCC3)CC2)n1 | -47.66
CCOc1ncccc1CNC(=O)c1cc(C)on1 | -34.12
Cc1cccc(N2CCN(CCCNC(=O)c3cn[nH]c3C)CC2)c1 | -117.5
Cc1cnn(C2CN(CC(O)c3ccccc3)C2)c1 (stereo not drawn) | 40.53
CCCc1nc(N2CCCC(C)C2)c2c(n1)c(C)nn2CC (stereo not drawn) | -54.34
CN(C)C(=O)CN1CCC2(COCc3cnc(N4CCOCC4)nc32)C1.O=C(O)C(F)(F)F (stereo not drawn) | 13
CN(C)[C@@H]1CCN(c2ncc(F)cn2)[C@H]1Cc1ccncc1.O=C(O)C(F)(F)F.O=C(O)C(F)(F)F | 27.12
COCCc1noc(CN2CC(Cc3ccccc3)CC2=O)n1 (stereo not drawn) | -62.6
CCCn1ncc(CN2C[C@@H]3CCCN3C[C@@H]2Cc2ccccc2)c1C | 62.1
CCCN(CCC)c1nc(N)nc(-c2cc(Cl)ccc2OC)n1 | -49.81
Cn1ncnc1CNc1ccccc1C(=O)NC(C)(C)C | -77.77
Cc1nc(C)c(CC(=O)N2C[C@H]3CC[C@@H]2CN(c2cnccn2)C3)s1 | -79.94
COc1ccc2c(=O)ccn(CC(=O)O)c2c1 | -41.24
COc1ccc(OCC2CCCN(Cc3ccncc3)C2)cc1 (stereo not drawn) | 2.701

Structure (SMILES) | Percent Effect [%]
CS(=O)(=O)NC[C@]12COC[C@H]1CN(C(=O)CC1CCCC1)C2 | -153.3
CC(O)CCN(C)S(=O)(=O)Cc1ccc(Br)cc1 (stereo not drawn) | -27.23
O=C(CC1CC1)N1CCO[C@H]2[C@H](OCCCn3cccn3)CC[C@@H]21.O=C(O)C(F)(F)F | -14.73
Cc1ncc(CN2CCCC(c3cc(C(N)=O)[nH]n3)C2)s1 (stereo not drawn) | -114.1
Cc1cccc(CNC2CCCc3c2cnn3Cc2ccccc2)c1.Cl (stereo not drawn) | 64.5
CCN(CC1CCCN(CCc2cccc(OC)c2)C1)C(=O)CO (stereo not drawn) | 28.13
CN(C)c1cc(C(=O)Nc2cccnc2N2CCSCC2)ccn1 | -48.21
NC1(C(=O)NCC2CCCN(Cc3cccc4nonc34)C2)CCC1 (stereo not drawn) | 38.45
CCc1ccc2nc(C)cc(C(=O)N[C@@H]3CCCNC3)c2c1 | 64.11
O=C(c1cccc(Cl)c1Cl)N1CCN(CC(O)Cn2cccn2)CC1 (stereo not drawn) | -16.31
O=C(C1CCC1)N1CCC(C(=O)N2CCC(c3ccc(F)cc3)C2)CC1 (stereo not drawn) | -81.93
CC(NCc1ccccn1)c1cc2c(cc1Br)OCCO2 (stereo not drawn) | 22.3
COCCN(C)C(=O)Cn1cccc(OC)c1=O | -122.8
CC(=O)Nc1ccc(CN(C)Cc2snnc2C)cc1 | -153.1
CCc1cccc2cc(CNCCCN3CCOCC3)c(=O)[nH]c12 | -14.92
Cc1cc(C(=O)N2CCNC(=O)C2)c(C)n1Cc1ccccn1 | -70.27
CN(C)CCN1CCC(NC2CSCCc3ccccc32)CC1 (stereo not drawn) | 75.4
N#Cc1ccc(OCC(O)CN2CCc3cncnc3C2)cc1 (stereo not drawn) | -94.24
